# Results taken from PubChem BioAssay (NCATS).
# Where “and” joins values, the source holds several entries; their conditions need not be identical. Identical values can stand only once. Results filed as inconclusive are left out. Calls of active or inactive are those of the source. Unless noted, the call rests on the fitted dose curve.
# Tests used:
# [1] = target: Bile acid receptor (Homo sapiens) (UniProt Q96RI1); test: qHTS assay for small molecule agonists of farnesoid X receptor signaling (AID 588527); settings: HEK293T FXR-UAS-bla, beta-lactamase ratio, 16 h; activation: stronger effect = higher value;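 further: series mostly up to about 77 µM; 0% = vehicle basal and 100% = reference agonist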
# In short: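 FXR-UAS-bla HEK293T, 10% dialyzed FBS; cpds up to 92 uM titration, 16 h 37 C; CCF4 dye 2 h RT; fluorescence. Normalized to chenodeoxycholic acid 100 uM (100%) and DMSO (0%); Hill fit gives EC50, efficacy.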
# [2] = target: Peroxisome proliferator-activated receptor delta (Homo sapiens) (UniProt Q03181); test: qHTS assay for small molecule agonists of peroxisome proliferator-activated receptor delta signaling (AID 588534);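 further: 0% = DMSO basal wells and 100% = positive control agonist at 10 µM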
# In short: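 Agonist-mode qHTS; reporter cells, 5 hrs 37 C pre-incubation; compound titration, 18 hrs 37 C; CCF4 dye, 2 hrs RT; fluorescence read. EC50/efficacy via Hill fit.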
# [3] = target: Voltage-gated inwardly rectifying potassium channel KCNH2 (Homo sapiens) (UniProt Q12809); test: qHTS Assay for Small Molecule Inhibitors of the Human hERG Channel Activity (AID 588834; active means well fitted curve in the direction sought with a large enough effect; an effect the other way counts as inactive or inconclusive;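 further: top concentration of the series differs between compounds; on the % scale 0 is the no-effect control and ±100 the full control effect; lower thallium flux fluorescence means stronger hERG block; nearly all actives have a fitted effect of over 50% in size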)
# In short: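 Step 1: BacMam hERG transduction of U2OS, 4 hrs RT. Step 2: overnight 37 °C, plate 2000 cells/well, 4 hr. Step 3: FluxOR load, compound 10 min, stimulate, read fluorescence.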
# [4] = S16 Schwann cell PMP22 intronic element firefly luciferase assay (AID 624032; active means well fitted curve in the direction sought with a large enough effect; an effect the other way counts as inactive or inconclusive;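 further: series mostly up to about 58 µM; plate controls were DMSO for no effect and PTC124 positive control mean for full effect; nearly all actives have a fitted effect of over 30% in size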)
# In short: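 Rat S16 Schwann cells stably carrying firefly luciferase driven by a PMP22 intronic element, in 10% FBS, treated 24 h at 37 C. ONE-Glo luminescence normalized to PTC124 control and DMSO (0%); curves classed by r2, magnitude and activity.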
# [5] = target: Nuclear receptor ROR-gamma (Homo sapiens) (UniProt P51449); test: qHTS assay for small molecule antagonists of the retinoid-related orphan receptor gamma (ROR-gamma) signaling pathway (AID 651802; active means well fitted curve in the direction sought with a large enough effect; an effect the other way counts as inactive or inconclusive;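 further: CHO cells with doxycycline-induced ROR-gamma expression; series mostly up to about 92 µM; on the % scale 0 is the no-effect control and ±100 the full control effect; nearly all actives have a fitted effect of over 60% in size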)
# In short: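 Steps: cells dispensed; compound or DMSO transferred by pin tool; doxycycline added to induce the ROR response element-driven luciferase; plates held 16hr at 37C; ONE-Glo added and luminescence measured.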
# [6] = target: Vitamin D3 receptor (Homo sapiens) (UniProt P11473); test: qHTS assay for small molecule agonists of vitamin D receptor signaling (AID 588543);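 further: 0% = DMSO basal and 100% = reference agonist control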
# In short: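 Reporter cells (HEK293T, VDR-UAS-bla) were seeded in medium with 2% charcoal-stripped serum and incubated 5 h, then compounds in concentration series were added for 16 h at 37 °C. Stimulation was scaled between DMSO basal and 50 nM 1α,25-dihydroxyvitamin D3.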
# [7] = qHTS assay for small molecule antagonists of retinoid X receptor alpha signaling (AID 588546; active means well fitted inhibition curve with a large enough effect in the signal ratio, with a control signal flat, not every such curve was filed as active; the % refers to the signal ratio; further: potency means the concentration at half of the fitted maximal effect;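 on max response: cells stimulated with 9-cis-retinoic acid as agonist; on the % scale 0 is the no-effect control and ±100 the full control effect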); settings: HEK293T RXRa-UAS-bla, beta-lactamase ratio, antagonist mode; measured here: W530 green channel, cytotoxicity proxy
# In short: (§1)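 Beta-lactamase reporter inhibition, read as CCF4 fluorescence ratio (ex 405, em 460/530 nm) after 2 h at RT. HEK293T UAS-bla cells, 2500/well, were stimulated with 9-cis-RA at 500 or 100 nM final alongside test compound for 18 h at 37 C.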
# [8] = target: Retinoic acid receptor RXR-alpha (Homo sapiens) (UniProt P19793); test: as above; settings: HEK293T RXRa-UAS-bla, beta-lactamase ratio, antagonist mode
# In short: as §1
# [9] = qHTS assay for small molecule activators of the p53 signaling pathway (AID 651743; active means well fitted activation curve with a large enough effect in the signal ratio, not every such curve was filed as active; the % refers to the signal ratio; further: potency means the concentration at half of the fitted maximal effect; on activation: series mostly up to about 92 µM; % of control where 0% means no effect); settings: HCT-116 p53RE-bla, beta-lactamase FRET ratio, 16 h; activation: stronger effect = higher value
# In short: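 Following 16 hours of compound exposure at 37 C, HCT-116 cells bearing the p53RE-bla reporter were loaded with LiveBLAzer B/G FRET substrate for 2 hours at room temperature and fluorescence intensity was recorded.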
# [10] = qHTS assay for environmental chemicals that activate the Aryl hydrocarbon Receptor (AhR) signaling pathway (AID 651777; active means well fitted curve in the direction sought with a large enough effect; an effect the other way counts as inactive or inconclusive; further: % of control where 0% means no effect; nearly all actives have a fitted effect of over 15% in size); settings: 1A2-DRE human hepatoma cells, luciferase, 24 h; activation: stronger effect = higher value
# In short: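 Human hepatoma 1A2-DRE cells, stably carrying a dioxin response element and CYP1A2 promoter driving luciferase, were exposed to compounds for 24 hr at 37 C and 5% CO2. Luciferase signal was then read after 30 min One-Glo at room temperature.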
# [11] = target: Peroxisome proliferator-activated receptor alpha (Homo sapiens) (UniProt Q07869); test: qHTS assay for small molecule agonists of the peroxisome proliferator-activated receptor alpha (PPARalpha) signaling pathway (AID 651778; active means well fitted curve in the direction sought with a large enough effect; an effect the other way counts as inactive or inconclusive; further: % of control where 0% means no effect); settings: PathHunter PPARalpha complementation, chemiluminescence, 6 h; max response: stronger effect = higher value
# In short: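 Enzyme-fragment complementation assay in which ligand-bound PPARalpha translocates and forms an active enzyme that generates chemiluminescence. Cells were plated overnight, exposed to compound for 6 hr at 37 C, and then given detection reagent for 60 min at room temperature.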
# [12] = qHTS assay for small molecule agonists of the antioxidant response element (ARE) signaling pathway measured by Nrf2-dependant transcriptional activity (AID 720636; active means well fitted curve in the direction sought with a large enough effect in the repeat runs; an effect the other way counts as inactive or inconclusive; further: % of control where 0% means no effect)
# In short: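 ARE-luc HepG2 cells carrying an Nrf2-responsive luciferase reporter were plated in medium with 1% dialyzed FBS, left 6 hr at 37 C to attach, then exposed to compound for 16 hr. Luciferase luminescence was read after ONE-Glo addition.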
# [13] = qHTS assay for small molecule agonists of the antioxidant response element (ARE) signaling pathway measured by Nrf2-dependant transcriptional activity - cell viability counter screen (AID 720653; active means well fitted curve in the direction sought with a large enough effect in the repeat runs; an effect the other way counts as inactive or inconclusive; further: potency means the concentration at half of the fitted maximal effect; on max response: on the % scale 0 is the no-effect control and ±100 the full control effect); settings: ARE-bla HepG2 viability, CellTiter-Glo ATP luminescence, 16 h; max response: stronger effect = lower value
# In short: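 ARE-bla HepG2 cells treated with compounds for 16 h at 37C; this counter screen measures viability as intracellular ATP by CellTiter-Glo luminescence after 30 min at room temperature.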
# [14] = qHTS assay for cell viability of HEK293 cells (AID 743288; active means well fitted curve in the direction sought with a large enough effect; an effect the other way counts as inactive or inconclusive; further: nearly all actives have a fitted effect of over 50% in size; further: potency means the concentration at half of the fitted maximal effect; on max response: on the % scale 0 is the no-effect control and ±100 the full control effect); settings: ATP luminescence (CellTiter-Glo), 18 h; max response: stronger effect = lower value
# In short: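 Viable-cell counts were inferred from luciferase-based ATP content in HEK293 cells seeded at 2,000/well, pre-incubated ≥5 h, then dosed with DMSO-solubilised compounds for 18 h at 37 C.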
# [15] = target: Cytochrome P450 3A4 (Homo sapiens) (UniProt P08684); test: qHTS Assay for Activators of Cytochrome P450 3A4 (AID 885; active means well fitted curve in the direction sought with a large enough effect; an effect the other way counts as inactive or inconclusive; further: nearly all actives have a fitted effect of over 65% in size)
# In short: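 CYP3A4 activity: Luciferin-PPXE O-dealkylation, 25uM substrate, 200mM KPO4, RT throughout. Read-out is luciferase luminescence; higher values reflect activation.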
# [16] = target: Thyroid hormone receptor beta (Homo sapiens) (UniProt P10828); test: qHTS assay for small molecule antagonists of thyroid hormone receptor beta signaling (AID 588547; active means well fitted inhibition curve with a large enough effect in the signal ratio, with a control signal flat, not every such curve was filed as active; the % refers to the signal ratio;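 further: cells stimulated with 0.4 nM T3 agonist during compound exposure; series mostly up to about 77 µM; on the % scale 0 is the no-effect control and ±100 the full control effect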); settings: TR-UAS-bla HEK293, beta-lactamase ratio, antagonist mode, 18 h
# In short: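 TR-UAS-bla GripTite HEK293 cells in 2% charcoal/dextran FBS medium; compounds 0.59 nM to 92 uM with T3 at 0.4nM final, 18 h at 37 C. Beta-lactamase read by CCF4 fluorescence (460/530 nm); Hill fits gave IC50 and efficacy.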
# [17] = target: Thyroid hormone receptor beta (Homo sapiens) (UniProt P10828); test: qHTS assay for small molecule agonists of thyroid hormone receptor beta signaling (AID 588545)
# In short: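 HEK 293 TR-UAS-bla; agonist mode; 18 hrs, 37 C; CCF4, ex 405/em 460 and 530 nm; norm. T3 10 nM = 100%, DMSO = 0%; Hill fit → EC50, efficacy.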
# [18] = qHTS assay for cell viability of the p53RE-bla HCT-116 cell line (AID 743292; active means well fitted curve in the direction sought with a large enough effect; an effect the other way counts as inactive or inconclusive; further: on the % scale 0 is the no-effect control and ±100 the full control effect; nearly all actives have a fitted effect of over 55% in size)
# In short: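 CellSensor p53RE-bla HCT-116 cells, 4,000/well, preincubated 5 h at 37 C, then exposed to compounds in DMSO for 16 h at 37 C. Viability read as CellTiter-Glo luminescence (intracellular ATP) after 30 min at room temperature.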
# [19] = qHTS assay for small molecule activators of the human pregnane X receptor (PXR) signaling pathway (AID 720659; call rule not given here; further: 0% is about no effect)
# [20] = target: Peroxisome proliferator-activated receptor gamma (Homo sapiens) (UniProt P37231); test: qHTS assay for small molecule antagonists of peroxisome proliferator-activated receptor gamma signaling (AID 588537; active means well fitted inhibition curve with a large enough effect in the signal ratio, with a control signal flat, not every such curve was filed as active; the % refers to the signal ratio;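 further: reporter cells co-stimulated with 50 nM rosiglitazone agonist during compound treatment; % of control where 0% means no effect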)
# In short: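 Fluorescence at 460 and 530 nm (405 nm excitation) reported beta-lactamase cleavage of CCF4 after 2 h room-temperature loading. HEK293 reporter cells in 1% charcoal/dextran-treated FBS had received compound and rosiglitazone for 16 h.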
# [21] = MultiTox-Fluor Cytotoxicity Assay - LYMP1-001 - Live Cells (AID 947; active means well fitted curve in the direction sought with a large enough effect; an effect the other way counts as inactive or inconclusive;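 further: 0% = DMSO only and full inhibition = tetraoctylammonium bromide control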)
# [22] = qHTS assay for small molecule agonists of retinoid X receptor alpha signaling (AID 588544); settings: HEK293T RXRa-UAS-bla, beta-lactamase reporter, 18 h; 530 nm emission
# [23] = qHTS assay for small molecule agonists of the antioxidant response element (ARE) signaling pathway (AID 651741; active means well fitted activation curve with a large enough effect in the signal ratio; the % refers to the signal ratio; further: % of control where 0% means no effect)
# In short: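 Stably integrated ARE-beta-lactamase reporter HepG2 cells; 16 h compound incubation, 37 C; LiveBLAzer FRET substrate 2 h at room temperature; fluorescence intensity.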
# Bile acid receptor (Homo sapiens), sequence (Q96RI1 whole entry, looked up): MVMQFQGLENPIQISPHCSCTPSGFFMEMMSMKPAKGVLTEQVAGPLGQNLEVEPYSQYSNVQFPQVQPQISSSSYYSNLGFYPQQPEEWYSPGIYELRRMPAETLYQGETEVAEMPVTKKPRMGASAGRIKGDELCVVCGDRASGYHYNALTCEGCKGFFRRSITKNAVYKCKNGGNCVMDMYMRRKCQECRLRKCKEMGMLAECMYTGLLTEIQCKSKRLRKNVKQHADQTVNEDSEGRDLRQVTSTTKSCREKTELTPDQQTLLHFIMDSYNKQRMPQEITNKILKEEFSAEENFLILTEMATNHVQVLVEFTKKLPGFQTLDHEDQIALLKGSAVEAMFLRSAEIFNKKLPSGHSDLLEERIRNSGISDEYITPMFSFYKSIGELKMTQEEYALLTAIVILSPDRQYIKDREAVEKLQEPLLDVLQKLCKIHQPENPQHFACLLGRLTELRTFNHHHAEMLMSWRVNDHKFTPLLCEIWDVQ
# Cytochrome P450 3A4 (Homo sapiens), sequence (P08684 whole entry, looked up): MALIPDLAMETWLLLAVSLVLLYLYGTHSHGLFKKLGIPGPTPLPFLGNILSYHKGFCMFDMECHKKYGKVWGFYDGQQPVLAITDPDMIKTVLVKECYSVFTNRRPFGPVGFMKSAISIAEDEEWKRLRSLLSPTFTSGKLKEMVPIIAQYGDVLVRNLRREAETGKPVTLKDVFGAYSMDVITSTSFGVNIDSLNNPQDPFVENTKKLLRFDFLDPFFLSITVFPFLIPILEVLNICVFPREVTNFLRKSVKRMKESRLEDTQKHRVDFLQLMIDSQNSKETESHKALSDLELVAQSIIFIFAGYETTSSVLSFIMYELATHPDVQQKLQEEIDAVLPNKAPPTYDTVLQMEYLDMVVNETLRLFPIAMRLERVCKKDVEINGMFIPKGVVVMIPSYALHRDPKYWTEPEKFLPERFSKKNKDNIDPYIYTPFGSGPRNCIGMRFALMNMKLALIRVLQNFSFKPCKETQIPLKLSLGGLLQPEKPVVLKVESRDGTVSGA
# Nuclear receptor ROR-gamma (Homo sapiens), sequence (P51449 whole entry, looked up): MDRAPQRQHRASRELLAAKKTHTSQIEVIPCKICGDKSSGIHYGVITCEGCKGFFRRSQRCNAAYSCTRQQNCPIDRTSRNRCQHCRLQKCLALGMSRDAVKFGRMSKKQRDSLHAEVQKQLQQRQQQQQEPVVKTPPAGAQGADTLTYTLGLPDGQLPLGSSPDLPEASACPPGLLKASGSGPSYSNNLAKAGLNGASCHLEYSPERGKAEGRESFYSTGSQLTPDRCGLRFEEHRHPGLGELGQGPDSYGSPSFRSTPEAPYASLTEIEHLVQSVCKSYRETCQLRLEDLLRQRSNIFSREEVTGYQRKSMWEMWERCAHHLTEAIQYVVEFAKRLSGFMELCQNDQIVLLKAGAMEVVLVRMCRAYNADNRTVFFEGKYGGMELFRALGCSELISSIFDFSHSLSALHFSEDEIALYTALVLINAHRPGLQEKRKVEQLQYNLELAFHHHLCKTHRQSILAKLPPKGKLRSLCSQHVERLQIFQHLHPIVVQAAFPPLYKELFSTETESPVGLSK
# Peroxisome proliferator-activated receptor delta (Homo sapiens), sequence (Q03181 whole entry, looked up): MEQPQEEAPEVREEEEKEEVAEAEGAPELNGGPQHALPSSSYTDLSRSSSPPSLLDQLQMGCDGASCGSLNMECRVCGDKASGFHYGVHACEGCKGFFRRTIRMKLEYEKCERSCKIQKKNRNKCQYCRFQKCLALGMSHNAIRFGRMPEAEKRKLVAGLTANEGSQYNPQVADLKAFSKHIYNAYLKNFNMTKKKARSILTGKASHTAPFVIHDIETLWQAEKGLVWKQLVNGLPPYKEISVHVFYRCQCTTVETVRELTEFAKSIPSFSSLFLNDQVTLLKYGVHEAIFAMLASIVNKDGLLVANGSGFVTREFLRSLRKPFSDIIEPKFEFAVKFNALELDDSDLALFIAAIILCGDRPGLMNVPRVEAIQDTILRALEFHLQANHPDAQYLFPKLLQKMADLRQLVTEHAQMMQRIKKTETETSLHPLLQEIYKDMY
# Thyroid hormone receptor beta (Homo sapiens), sequence (P10828 whole entry, looked up): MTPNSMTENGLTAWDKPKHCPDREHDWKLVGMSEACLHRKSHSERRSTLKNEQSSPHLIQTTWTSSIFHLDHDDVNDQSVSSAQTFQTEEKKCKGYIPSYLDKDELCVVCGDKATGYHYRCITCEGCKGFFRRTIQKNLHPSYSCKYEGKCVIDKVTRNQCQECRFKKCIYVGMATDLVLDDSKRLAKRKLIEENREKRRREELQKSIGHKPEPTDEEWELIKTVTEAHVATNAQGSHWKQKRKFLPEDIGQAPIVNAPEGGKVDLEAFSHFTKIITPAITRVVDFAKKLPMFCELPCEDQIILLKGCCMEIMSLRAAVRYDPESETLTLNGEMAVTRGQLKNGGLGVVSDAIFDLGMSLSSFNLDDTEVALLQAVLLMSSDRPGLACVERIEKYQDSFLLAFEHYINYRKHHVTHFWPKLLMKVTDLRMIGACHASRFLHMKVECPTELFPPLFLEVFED
# Vitamin D3 receptor (Homo sapiens), sequence (P11473 whole entry, looked up): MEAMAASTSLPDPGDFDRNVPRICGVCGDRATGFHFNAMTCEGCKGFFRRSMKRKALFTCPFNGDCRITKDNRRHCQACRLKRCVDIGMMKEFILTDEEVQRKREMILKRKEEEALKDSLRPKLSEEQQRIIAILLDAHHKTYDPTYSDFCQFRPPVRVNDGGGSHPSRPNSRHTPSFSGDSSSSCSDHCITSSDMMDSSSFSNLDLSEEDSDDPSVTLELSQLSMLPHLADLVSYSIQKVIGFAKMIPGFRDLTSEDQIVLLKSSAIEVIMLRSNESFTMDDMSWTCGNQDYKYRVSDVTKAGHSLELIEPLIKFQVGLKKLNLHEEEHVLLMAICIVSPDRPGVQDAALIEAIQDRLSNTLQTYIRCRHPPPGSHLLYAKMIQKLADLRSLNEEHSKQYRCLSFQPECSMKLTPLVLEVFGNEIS
# Peroxisome proliferator-activated receptor alpha (Homo sapiens), sequence (Q07869 whole entry, looked up, the tested form may be a part): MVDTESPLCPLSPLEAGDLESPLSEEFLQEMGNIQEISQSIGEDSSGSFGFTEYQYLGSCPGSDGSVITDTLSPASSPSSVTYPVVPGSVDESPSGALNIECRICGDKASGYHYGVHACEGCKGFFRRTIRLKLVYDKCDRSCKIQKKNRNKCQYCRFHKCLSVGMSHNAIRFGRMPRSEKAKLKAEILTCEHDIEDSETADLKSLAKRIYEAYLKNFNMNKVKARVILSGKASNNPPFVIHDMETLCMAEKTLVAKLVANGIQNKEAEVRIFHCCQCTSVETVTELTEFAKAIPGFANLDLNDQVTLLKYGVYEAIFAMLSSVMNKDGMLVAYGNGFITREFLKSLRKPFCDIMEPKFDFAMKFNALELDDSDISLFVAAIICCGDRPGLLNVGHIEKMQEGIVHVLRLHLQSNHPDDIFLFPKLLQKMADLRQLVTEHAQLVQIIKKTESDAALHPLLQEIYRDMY
# Retinoic acid receptor RXR-alpha (Homo sapiens), sequence (P19793 whole entry, looked up): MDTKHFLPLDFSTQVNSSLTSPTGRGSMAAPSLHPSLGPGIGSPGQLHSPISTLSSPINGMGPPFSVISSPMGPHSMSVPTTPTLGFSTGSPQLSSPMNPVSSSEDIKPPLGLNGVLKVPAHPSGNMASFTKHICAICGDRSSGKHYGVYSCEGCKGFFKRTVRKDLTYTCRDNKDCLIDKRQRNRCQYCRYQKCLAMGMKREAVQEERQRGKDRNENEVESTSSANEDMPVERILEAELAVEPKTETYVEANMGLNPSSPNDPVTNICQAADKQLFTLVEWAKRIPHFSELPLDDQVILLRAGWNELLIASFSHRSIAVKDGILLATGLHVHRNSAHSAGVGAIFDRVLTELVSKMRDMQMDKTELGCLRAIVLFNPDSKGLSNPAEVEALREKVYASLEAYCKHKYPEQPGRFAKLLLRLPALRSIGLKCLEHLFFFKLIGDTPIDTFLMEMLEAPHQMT
# Peroxisome proliferator-activated receptor gamma (Homo sapiens), sequence (P37231 whole entry, looked up): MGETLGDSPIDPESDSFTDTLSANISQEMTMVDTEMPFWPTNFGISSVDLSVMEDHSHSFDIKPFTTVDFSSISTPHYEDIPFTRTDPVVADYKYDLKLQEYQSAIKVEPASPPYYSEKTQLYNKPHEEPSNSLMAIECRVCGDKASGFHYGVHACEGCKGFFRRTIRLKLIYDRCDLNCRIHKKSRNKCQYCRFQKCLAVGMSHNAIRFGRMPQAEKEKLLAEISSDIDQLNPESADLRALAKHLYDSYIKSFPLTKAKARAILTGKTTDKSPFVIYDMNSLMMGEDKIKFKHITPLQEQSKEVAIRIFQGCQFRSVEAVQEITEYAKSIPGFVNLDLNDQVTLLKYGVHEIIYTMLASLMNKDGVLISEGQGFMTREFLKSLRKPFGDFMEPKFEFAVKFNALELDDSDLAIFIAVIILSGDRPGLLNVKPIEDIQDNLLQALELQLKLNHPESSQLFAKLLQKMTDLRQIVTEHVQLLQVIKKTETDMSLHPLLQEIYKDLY
structure (smiles),measurement,setting,value
CN(C)CCCCCCN(C)C,activation,[1],-2.62% (inactive)
same,outcome,[2],inactive
same,Potency,[3],inactive
same,Potency,[4],inactive
same,Potency,[5],inactive
CC1(c2ccc(Oc3ccccc3)cc2)OC(=O)N(Nc2ccccc2)C1=O (centres undefined),activation,[1],4.14% (inactive)
same,outcome,[2],inactive
same,outcome,[6],inactive
same,max response,[7],19.6%
same,Potency,[8],31.6 µM (active)
same,Potency,[9],5.01 µM (active)
same,activation,[10],4.76% (inactive)
same,max response,[11],11.6% (inactive)
same,Potency,[12],inactive
same,max response,[13],-28.5% (inactive)
same,max response,[14],-20.8% (inactive)
CCCCC(CC)COC(=O)CCCCC(=O)OCC(CC)CCCC (centres undefined),Potency,[15],inactive
same,activation,[1],-0.368% (inactive) and -0.458% (inactive)
same,outcome,[2],inactive
same,activity change % (negative = inhibition),[16],4.91% (inactive)
same,Potency,[5],inactive
Cc1cc(C)c(N)cc1C,Potency,[15],inactive
same,activation,[1],-1.7% (inactive)
same,Potency,[5],inactive
[Cu+2].[O-]c1cccc2cccnc12.[O-]c1cccc2cccnc12,activation,[1],-9.69% (inactive)
same,outcome,[6],inactive
same,Potency,[17],inactive
same,activation,[9],-8.29% (inactive)
same,activation,[10],-12.2% (inactive)
same,max response,[11],-9.55% (inactive)
same,Potency,[12],inactive
same,Potency,[13],11.2 µM (active)
same,Potency,[14],31.6 µM (active)
same,Potency,[18],inactive
same,outcome,[19],inactive
Nc1cccc(C(F)(F)F)c1,activation,[1],-1.94% (inactive) and -0.257% (inactive)
same,Potency,[20],inactive
same,activation,[9],-3.34% (inactive)
CN(C)C=O,Potency,[21],inactive
same,activation,[1],-2.96% (inactive) and -2.36% (inactive) and -5.04% (inactive)
same,max response,[22],2.34% and -5.07% and -17.6%
CN(C)c1ccc(Cc2ccc(N(C)C)cc2)cc1,Potency,[15],inactive
same,activation,[1],-1.47% (inactive)
same,Potency,[23],inactive
